# Bioassay records as filed in PubChem BioAssay.
# Hits are enriched below; roughly 3.1% of the tested compounds scored in any of these assays.
# DENV2 CPE: inhibitors of DENV2 cytopathic effect; DENV2-infected cells, cytopathic effect rescue, plate reader; CPE inhibition, % at 9.99 µM; 350,000 tested, 1.7% active; AID 651640; in the data active means CPE inhibition above about 20%, passing the limit was not always enough; inconclusive means no clear call, values can overlap the other calls; tested in BHK-21 cells;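 further: 0% = median of neutral control wells and 100% = median of positive control wells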
# dFosB act-1: enhances mouse delta FosB homodimer DNA binding; P13346; purified delta FosB, TAMRA-CDK5 oligo fluorescence polarization; percent of positive-control signal above neutral wells; activation, % at 25 µM; 340,000 tested, 0.99% active; AID 493131;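 active means mean activation above about 17%, with every replicate also reaching it, limit read from the data, passing the limit was not always enough; inconclusive means only one of the two conditions met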
# Target sequence (P13346 whole entry, looked up): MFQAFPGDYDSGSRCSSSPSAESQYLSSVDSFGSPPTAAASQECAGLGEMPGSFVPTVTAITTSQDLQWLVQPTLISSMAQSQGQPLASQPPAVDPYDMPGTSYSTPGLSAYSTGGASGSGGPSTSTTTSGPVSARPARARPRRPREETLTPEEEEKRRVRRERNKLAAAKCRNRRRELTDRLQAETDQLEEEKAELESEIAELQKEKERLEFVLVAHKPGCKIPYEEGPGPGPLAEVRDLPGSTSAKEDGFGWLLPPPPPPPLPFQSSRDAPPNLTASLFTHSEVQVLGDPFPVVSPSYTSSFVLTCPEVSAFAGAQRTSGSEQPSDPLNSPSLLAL
# RAD54 branch: RAD54 (human) branch migration inhibition; Q92698; RAD54 Holliday junction branch migration, FAM/BHQ fluorescence; inhibition, % at 10.4 µM; 360,000 tested, 0.14% active;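 active means mean normalized replicate activity at least 40 and at least half of replicates scoring 40 or more; inconclusive means only one of the two criteria met; inactive means mean below 40 and under half of replicates reaching 40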;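 further: 0% = median of neutral control wells and 100% = median of positive control wells; inhibitors cause a drop in the FAM fluorescence signal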
# RAD52 anneal inh: RAD52 (human) annealing inhibition | P43351 | recombinant RAD52 DNA annealing, FRET fluorescence | inhibition, % at 18.7 µM | 360,000 tested, 0.46% active | AID 651710;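 active means every replicate showing at least 50% inhibition; inconclusive means mean inhibition at least 50% but not in every replicate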
# GSIS activator: primary screen for activators of insulin secretion dependent on glucose, INS-1E cells, GLuc reporter luminescence; INS-1E GLuc reporter insulin secretion, 2-3 h; activation, % at 16.6 µM; 370,000 tested, 0.61% active; AID 743287;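 active means lowest replicate activation of at least 40%, so every replicate reaches that level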;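 further: 0% = median of neutral control wells and 100% = median of IBMX positive control wells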
# AF4-AF9 inh: blocks AF4 peptide binding to human AF9; P42568; AlphaScreen, biotin-AF4 peptide binding to FLAG-AF9; inhibition, % at 10 µM; 350,000 tested, 0.47% active; AID 651704;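 active means every replicate reaching a set inhibition limit, whatever the replicate mean, cut at about 25% in these data; inconclusive means mean inhibition reaches that limit but some replicates miss it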;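 further: 0% = plate neutral control median and 100% = total signal loss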
# dFosB act-2: enhances mouse delta FosB homodimer binding to DNA; shares compounds with dFosB act-1; 2,400 tested, under 10 active; purified delta FosB, TAMRA-CDK5 oligo fluorescence polarization; normalised: neutral wells 0, positive control 100; activation, % at 24.9 µM;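 active means highest replicate activation at or above 34% and every replicate reaching that threshold; inconclusive means meets only one of the two criteria; inactive means meets neither criterion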;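 further: higher polarization means more probe DNA bound by delta FosB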
# Numbers without * were called inactive; ? = inconclusive; . = no result shown; ! = a repeat was not active.
SMILES,DENV2 CPE,dFosB act-1,RAD54 branch,RAD52 anneal inh,GSIS activator,AF4-AF9 inh,dFosB act-2
CC(=O)c1nn(-c2cccc(Br)c2)cc1C(=O)c1ccc(Cl)cc1,12,28*,-6,-28,9,1,4
COc1ccc2cc(OCC(=O)NNC(=O)Nc3ccc(C(C)=O)cc3)ccc2c1,1,99*,3,-15,21,-1,5
NC(=O)c1c(NC(=O)Cn2nc(C(=O)O)c3ccccc3c2=O)sc2c1CCC2,.,33*,4,-24,3,-1,2
CC(C)CC#Cc1ccc2c(c1)O[C@@H](CN(C)C(=O)c1cccnc1)[C@@H](C)CN([C@@H](C)CO)S2(=O)=O,6,.,-12,-3,-9,8,.
NC1=NC[C@@H](Cc2ccc(O)cc2)N1CCc1cc(C(F)(F)F)cc(C(F)(F)F)c1,-14,22*,5,14,5,5,8
O=C(Nc1nc(-c2cccnc2)cs1)c1ccccc1Cl,5,24*,-13,-8,.,-2,7
CCC(=O)N1CC2(C1)[C@H](c1ccccc1)[C@H](CO)N2S(=O)(=O)Cc1ccccc1,-7,.,.,-13,-3,2,.
CO[C@@H]1CN(C)C(=O)c2ccc(NC(=O)C3CC3)cc2OC[C@H](C)N(Cc2cccnc2)C[C@@H]1C,7,.,2,25,-3,-2,.
CS(=O)(=O)Nc1ccc2c(c1)[C@@H]1C[C@H](CC(=O)NCc3cccc(F)c3)O[C@@H](CO)[C@@H]1O2,3,.,2,-9,-6,0,.
CC=Cc1ccc2n(c1=O)C[C@H]1[C@H](CO)[C@@H](C(=O)N3CCOCC3)N(CC3CC3)[C@@H]21 (mixture of isomers),-9,.,-10,-16,3,-2,.
C=CCn1c(=NC(=O)c2cc(Cl)sc2Cl)sc2cc(S(N)(=O)=O)ccc21,.,25*,6,.,44*,.,4
CCCn1c(=S)[nH]c2cc(C(=O)N3CCc4ccccc43)ccc2c1=O,.,50*,-10,.,.,.,6
CO[C@H]1CN(C)C(=O)c2cc(NC(=O)c3ccc(-c4ccccc4)cc3)ccc2OC[C@@H](C)NC[C@@H]1C,2,.,17,43,.,7,.
Cc1ccc(NC(=O)NNC(=O)c2cc3ccccc3cc2O)cc1C,-7,54*,-7,-42,5,0,4
C[C@@H]1CN([C@H](C)CO)C(=O)c2ccccc2-c2ccccc2CO[C@@H]1CN(C)C(=O)[C@H](C)c1ccccc1,.,.,.,.,1,.,.
Cc1noc(C)c1NC(=O)N(C)C[C@H]1OCc2ccccc2-c2c(n(C)c3ccccc23)C(=O)N([C@H](C)CO)C[C@@H]1C,-2,.,3,6,7,0,.
COc1ccc(-c2csc(C(O)c3ccc(OC)cc3)n2)cc1 (stereo not drawn),-2,.,6,-5,-27,-5,.
C/C(N)=C(/C#N)C(=O)CSc1nc2ccccc2c(=O)n1Cc1ccc(C)cc1,-5,21*,.,-14,2,-1,5
CO[C@H]1CN(C)C(=O)c2ccc(NS(=O)(=O)c3ccccc3)cc2OC[C@@H](C)N(Cc2ccccn2)C[C@H]1C,7,.,7,-7,3,2,.
COc1cccc(-c2sc3ccccc3c2-c2ccc(OCCN3CCCCC3)cc2)c1,.,34*,8,.,.,.,1
O=C(CSc1nc(C2CC2)nc2ccccc12)Nc1ccccc1Cl,19,31*,4,-9,15,6,2
Cc1ccc(C)c(NC(=O)CSc2nnc(NC(=O)C3CC3)s2)c1,?,28*,-9,-6,21,-3,5
C#CCOCCOCCOCCNc1nc(N2CCN(C(=O)[C@H](CCC(=O)O)n3cc(CN)nn3)CC2)nc(N2CCN(C(=O)[C@H](CCCCN)n3cc([C@@H](N)CC(N)=O)nn3)CC2)n1,1,-4,-14,-12,16,1,.
O=C(c1ccc(Cn2c(=S)[nH]c3ccc(Br)cc3c2=O)cc1)N1CCN(C2CCCCC2)CC1,-2,31*,1,-8,.,3,5
Cc1ccccc1NC(=O)CN1C(=O)S/C(=C/c2cccnc2)C1=O,2,-3,-13,-17,40*,-5,.
SMILES,DENV2 CPE,dFosB act-1,RAD54 branch,RAD52 anneal inh,GSIS activator,AF4-AF9 inh,dFosB act-2
COCc1cn(CC[C@H]2CC[C@H](NC(=O)Nc3ccc(C(F)(F)F)cc3)[C@H](CO)O2)nn1,4,.,3,-8,-10,0,.
Cc1ccc(CNC(=O)c2cccc3c2C(=O)c2ccc(N4CCCCC4)cc2S3(=O)=O)cc1,.,-1,-29,-364,-2,-1,.
C[C@H](CO)N1C[C@H](C)[C@H](CN(C)C(=O)CCCN(C)C)OCCCC[C@H](C)Oc2ccc(NS(=O)(=O)c3cn(C)cn3)cc2C1=O,-2,.,3,3,13,1,.
CC(=O)Nc1ccc(N2C(=O)c3ccc(C(=O)Nc4nnc(SCc5ccc(F)cc5)s4)cc3C2=O)cc1,.,56*,.,.,4,.,2
Cc1ccc2c(c1)C1NC(=S)NC(C)(O2)C1C(=O)Nc1ccc(Cl)cc1 (stereo not drawn),.,40*,-2,.,-30,.,0
O=C(Nc1cccnc1Cl)c1cc(-c2ccc(O)cc2)on1,11,29*,-1,-1,2,-5,-25
CC/C(=C(\c1ccccc1)c1ccc(OCCN(C)C)cc1)c1ccccc1,9,24*!,12,18,.,30*!,-1
Cc1cc(C)cc(NC(=O)Cn2nnc(C(=O)NCc3ccc(F)cc3)c2N)c1,4,58*,-1,1,20,-2,3
CNc1ccc(C(=O)OCC(=O)NCc2ccc3c(c2)OCO3)cc1[N+](=O)[O-],1,36*,-3,-18,10,1,-1
COc1ccccc1NC(=O)Cn1nnc(C(=O)Nc2ccccc2)c1N,.,33*,-8,.,.,.,6
O=C(Nc1ccc(Cl)cc1Cl)NC1CCN(S(=O)(=O)c2ccc(F)cc2)CC1,?,55*,-16,-7,-16,.,1
O=C(Nc1ccc(NC(=O)c2ccccc2O)cc1)Nc1ccc(F)cc1F,4,32*,.,-3,6,0,7
CC(=O)Nc1ccc(NC(=O)CNC(=O)c2sc3ccccc3c2Cl)cc1,-7,42*,-3,-12,9,2,1
Cc1ccc(NC(=O)CC2S/C(=N/N=C/c3ccco3)NC2=O)cc1Cl (stereo not drawn),-4,33*,.,-7,-4,-2,-1
